Measured values reported in PubChem BioAssay (NCI).
Compounds without any hit were thinned out: in the full panel of roughly 83,000, 20% have a hit.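 Growth was measured after 48 h exposure to one concentration of compound in 96-well plates. Values under 10 count as active.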 Values without a mark were called inactive. Calls of active or inactive are those of the source.

Tests used:
Assay in all cases: NCI-60 one-dose screen, 48 h (100 = growth as untreated, 0 = no growth, -100 = all killed)
Conditions in all cases: 10 µM unless noted
SR leukemia = test system: SR leukemia
RPMI-8226 leukemia = test system: RPMI-8226 leukemia
OVCAR-8 ovarian = test system: OVCAR-8 ovarian
OVCAR-5 ovarian = test system: OVCAR-5 ovarian
OVCAR-4 ovarian = test system: OVCAR-4 ovarian
SK-OV-3 ovarian = test system: SK-OV-3 ovarian
IGROV1 ovarian = test system: IGROV1 ovarian
OVCAR-3 ovarian = test system: OVCAR-3 ovarian
HS 578T breast = test system: HS 578T breast
NCI/ADR-RES ovarian = test system: NCI/ADR-RES ovarian
T-47D breast = test system: T-47D breast
BT-549 breast = test system: BT-549 breast
MDA-MB-435 melanoma = test system: MDA-MB-435 melanoma
SW-620 colon = test system: SW-620 colon
MCF7 breast = test system: MCF7 breast
HCT-116 colon = test system: HCT-116 colon
KM12 colon = test system: KM12 colon
HCC-2998 colon = test system: HCC-2998 colon

| SMILES | growth (SR leukemia) | growth (RPMI-8226 leukemia) | growth (OVCAR-8 ovarian) | growth (OVCAR-5 ovarian) | growth (OVCAR-4 ovarian) | growth (SK-OV-3 ovarian) | growth (IGROV1 ovarian) | growth (OVCAR-3 ovarian) | growth (HS 578T breast) | growth (NCI/ADR-RES ovarian) | growth (T-47D breast) | growth (BT-549 breast) | growth (MDA-MB-435 melanoma) | growth (SW-620 colon) | growth (MCF7 breast) | growth (HCT-116 colon) | growth (KM12 colon) | growth (HCC-2998 colon) |
| --- | --- | --- | --- | --- | --- | --- | --- | --- | --- | --- | --- | --- | --- | --- | --- | --- | --- | --- |
| N=C1C(c2nc(-c3ccc(Br)cc3)cs2)=C(O)CN1CC1CCCO1 (stereo unspecified) | 38.9% | 48.5% | 52.7% | 89.2% | 75% | 113% | 46.2% | 105% | 89% | 76.3% | 95.7% | 106% | 88.8% | 60% | 78.4% | 25.7% | 86.6% |  |
| COc1ccc(C2=Nc3c(N)ncnc3NC(c3ccc4c(c3)OCO4)C2)cc1 (stereo unspecified) | 96.5% | 61.5% | 103% | 72.9% | 95% | 97.5% | 37% | 100% | 87.7% | 75.7% | 80.3% | 89% | 94.2% | 85.5% | 76.1% |  | 95.8% | -6.86% (active) |
| CCC(CO)Nc1nc2ccc(Cl)cc2c2ccccc12 (stereo unspecified) | 26.9% | 66.6% | 75.1% | 66.9% | 71.3% | 70.7% | 58.1% | 62.8% | 29.5% | 62.4% | 59.5% | 70.6% |  | 79.7% | 72.7% | 71.5% | 45.7% | 54.9% |
| C[n+]1cc2cc(C(N)=O)[nH]c3c(=N)c(Cl)c(N)c1c23 | 37.6% | 73% | 43.1% | 62% | 73% | 60% | 65.1% | 63.1% |  | 60% | 48.3% | 78.9% | 85.7% | 30.8% | 35.8% | 6.54% (active) | 74.5% | 65.5% |
| Cc1ccc(Cl)c(NS(=O)(=O)c2ccc(-c3cnc(C4CC4)o3)cc2)c1 | 15.7% | 18.8% | 28.1% | 26.4% | 48.3% | 44.5% | 27% | -1.26% (active) |  | 19.5% | 45% |  | -59.6% (active) | 18.6% | 12.4% | 13.8% | 16.5% | 26.8% |
| CCN(CC)CCCNc1ccc(Nc2ccc(OC)cc2)cc1 | 52.9% | 64.5% | 83.1% | 108% | 84.6% | 106% | 37.6% | 59.6% |  | 94.7% | 118% | 59% | 82.7% | 49.7% | 110% | 82.2% | 85.3% |  |
| Cc1ccc(C(=O)COc2cccc(/C=C3\Oc4ccccc4C3=O)c2)cc1 | 71.9% | 106% | 106% | 106% | 85.7% | 134% |  | 96.6% | 322% | 88.3% | 50.3% | 124% | 90.2% | 123% | 116% | 94.2% | 100% | 108% |
| O=[N+]([O-])c1ccc(C2CC(c3ccccc3)=Nc3ccccc3S2)cc1 (stereo unspecified) | 30.9% | -6.89% (active) | 94.9% | 113% | 93.5% | 100% | 58.7% | 83.9% | 93.3% |  | 70.9% | 95% | 103% | 79.4% | 32.6% |  | 73.6% | 103% |
| COc1cc2c(cc1-c1c(C)noc1C)ncc1nc(C3CCCCC3)n(C3CCC(OC(F)F)CC3)c12 (stereo unspecified) | 16.7% | 4.9% (active) | 40.5% | 63.5% | 40.3% | -2.64% (active) | 50.9% | 27.8% | 52.2% | 30% |  | 51.5% | 41.6% | 58.3% | 15.1% | 24.8% | 39.2% |  |
| Fc1ccc(CNc2c3ccccc3nc3ccccc23)cc1F | 17% | 26.9% | 32.1% | 44.6% | 35.4% | 55.7% | 22.8% | 68.9% |  | 27.6% | 47.9% | 68.2% | 49.2% | 23.7% | 12.9% | 8.18% (active) | 53.3% | 2.15% (active) |
